# Experimental data reported in PubChem BioAssay (NCATS).
# Results filed as inconclusive are left out. The source made the active and inactive calls. Unless noted, the call rests on the fitted dose curve; in most records, active means well fitted curve in the direction sought with a large enough effect; inconclusive means small, poorly fitted or top-dose-only effect, or another doubt; inactive means no such curve, though single readings can be large; an effect the other way counts as inactive or inconclusive.
# Tests used:
# [1] = qHTS to identify inhibitors of the type 1 interferon - major histocompatibility complex class I in skeletal muscle: primary screen against the NCATS Mechanism Interrogation Plate v5.0 (MIPE) Libary (AID 1347411);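 further: plate controls were vehicle for no effect and reference inhibitor for full effect; nearly all actives have a fitted effect of over 65% in size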
# Method in brief: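 Immortalized human C25cl48 myoblasts with HiBit knocked into endogenous HLA-B*08:01 were stimulated with 4.0 ng/ml IFN-beta and exposed to compounds (11-point 1:3 titration, top 46 uM final) for 24 hrs at 37 C; HiBiT lytic luminescence measured.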
# [2] = Primary qHTS for inhibitors of nuclear receptor binding SET domain protein 2 (NSD2) in an isogenic RCH-ACV NSD2 p.E1099K mutant (9B) (AID 1645876); further: potency means the concentration at half of the fitted maximal effect; nearly all actives have a fitted effect of over 70% in size
# [3] = Primary qHTS for inhibitors of nuclear receptor binding SET domain protein 2 (NSD2) in an RCH-ACV wild type WT cells (2C) (AID 1645877); further: potency means the concentration at half of the fitted maximal effect; nearly all actives have a fitted effect of over 70% in size
# [4] = target: Glutathione peroxidase 1 (Homo sapiens) (UniProt P07203); assay: Primary qHTS Assay for Inhibitors of Recombinant Selenoprotein Glutathione Peroxidase 1 (GPX1) (AID 1845191); further: on the % scale 0 is the no-effect control and ±100 the full control effect; nearly all actives have a fitted effect of over 65% in size
# Method in brief: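 10 nM GPX1 + cpd, 30 min RT; start w/ 1 mM GSH, 0.5 mM cumene hydroperoxide, 0.5 mM NADPH, 100 nM GR, 0.01% BSA; buffer 50 mM Tris-HCl pH 7.5, 2 mM EDTA, 150 mM NaCl; Fl 340/450, 0 & 15 min.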
# [5] = target: Phospholipid hydroperoxide glutathione peroxidase GPX4 (Homo sapiens) (UniProt P36969); assay: Primary qHTS Assay for Inhibitors of Recombinant Selenoprotein Glutathione Peroxidase 4 (GPX4) (AID 1845192); details: outcome: dose series up to 50 µM unless noted; further: series mostly up to about 50 µM; on the % scale 0 is the no-effect control and ±100 the full control effect; nearly all actives have a fitted effect of over 65% in size
# Method in brief: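 NADPH consumption, followed by fluorescence at 340/450 nm between 0 and 15 min, reports GPX4 activity via coupled glutathione reductase (100 nM). Enzyme 200 nM was pre-exposed to compound 30 min; 0.5 mM cumene hydroperoxide and 1 mM GSH served as substrates.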
# [6] = qHTS drug screen for cell cycle checkpoint inhibitors in PARPi-resistant BRCA-mutant ovarian cancer cell lines. (AID 1963452; calls by dose curve); details: PEO1/OlaR viability, CellTiter-Glo luminescence, 96 h, stronger effect = lower value
# Method in brief: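 PEO1, PEO4 and PEO1/OlaR ovarian cancer cells, 600 per well, exposed 96 h at 37C to a dilution series. Viability read by CellTiter-Glo luminescence, normalized to DMSO and empty wells; activity summarized as Z-AUC.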
# Sequence of Phospholipid hydroperoxide glutathione peroxidase GPX4 (Homo sapiens) (P36969 whole entry, looked up): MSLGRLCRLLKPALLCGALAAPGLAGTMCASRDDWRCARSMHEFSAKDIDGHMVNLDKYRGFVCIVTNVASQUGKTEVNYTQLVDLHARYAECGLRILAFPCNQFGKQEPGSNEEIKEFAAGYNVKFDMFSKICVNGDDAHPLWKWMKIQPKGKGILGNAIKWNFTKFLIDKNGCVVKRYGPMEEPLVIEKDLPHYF
# Sequence of Glutathione peroxidase 1 (Homo sapiens) (P07203 whole entry, looked up): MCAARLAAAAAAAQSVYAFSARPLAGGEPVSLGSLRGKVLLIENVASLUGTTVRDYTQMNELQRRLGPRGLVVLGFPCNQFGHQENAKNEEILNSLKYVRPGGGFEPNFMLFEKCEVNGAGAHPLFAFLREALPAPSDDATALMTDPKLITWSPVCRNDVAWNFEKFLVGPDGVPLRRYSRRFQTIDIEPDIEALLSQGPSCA
compound,measurement,setting,value
COc1cc(C(=O)NC(N)=Nc2ccc(C)c(NC(=O)c3ccc(-c4ccccc4)cc3)c2)cc(OC)c1OC,Potency,[1],inactive
same,Potency,[2],13.2 µM (active)
same,Potency,[3],11.8 µM (active)
same,Potency,[4],inactive
same,Potency,[5],inactive
same,Z-AUC,[6],0.647 (inactive)
same,Z-AUC,[6]; measured here: PEO1 parental Z-AUC,0.261
same,Z-AUC,[6]; measured here: PEO4 Z-AUC,0.136
